NALP1 inh: inhibitors of NALP1 inflammasome in yeast | 280,000 tested, 0.61% active | S. cerevisiae NALP1/ASC/caspase-1 growth, X-gal OD620, 72 h | AID 2071 | inhibition, % at 10 µM; in the data active = inhibition mostly above about 24%, no sharp cut-off; inactive = mostly below about 32%
dFosB activator: activators of mouse delta FosB homodimer. AID 493131. purified delta FosB, TAMRA-CDK5 oligo fluorescence polarization; percent of positive-control signal above neutral wells. 340,000 tested, 0.99% active. activation, % at 25 µM;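 active = mean activation above about 17%, with every replicate also reaching it, limit read from the data, passing the limit was not always enough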
Target sequence (P13346 whole entry, looked up): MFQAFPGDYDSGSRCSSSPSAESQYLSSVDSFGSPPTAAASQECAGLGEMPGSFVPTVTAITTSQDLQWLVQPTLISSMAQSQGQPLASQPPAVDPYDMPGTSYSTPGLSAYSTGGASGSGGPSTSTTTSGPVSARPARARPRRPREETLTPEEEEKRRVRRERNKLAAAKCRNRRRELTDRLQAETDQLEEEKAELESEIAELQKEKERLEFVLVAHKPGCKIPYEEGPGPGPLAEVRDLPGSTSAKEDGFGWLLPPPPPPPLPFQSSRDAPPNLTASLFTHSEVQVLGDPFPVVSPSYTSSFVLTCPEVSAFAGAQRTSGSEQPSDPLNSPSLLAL
Yeast superoxide: caloric restriction mimetics inhibiting age-related superoxide in yeast. superoxide response (% of plate mean), % at 10 µM. S. cerevisiae aged cells, superoxide DHE fluorescence; stronger effect = lower value. 330,000 tested, 0.18% active. AID 2690;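 active = superoxide response under a set limit, about three screen SD below normal, cut at about 65% in these data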;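 note: yeast aged for seven days with compound at 30 °C before DHE staining; 100% = average MFI of all compound-treated wells on the plate with controls excluded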
UBC13 inh: blocks human UBC13 polyubiquitin chain formation; P61088; TR-FRET; inhibition, % at 20 µM; 330,000 tested, 0.47% active; AID 485273; in the data active = inhibition above about 45%, passing the limit was not always enough
Target sequence (P61088 whole entry, looked up): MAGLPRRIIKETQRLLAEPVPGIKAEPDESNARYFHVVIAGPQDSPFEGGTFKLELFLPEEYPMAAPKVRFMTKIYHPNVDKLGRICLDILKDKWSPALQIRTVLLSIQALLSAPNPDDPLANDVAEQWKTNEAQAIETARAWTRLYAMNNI
GRIN3A LBD mod: NR3A (human) ligand-binding domain modulation; NR3A LBD differential scanning fluorimetry, Tm shift; 0% = protein alone, 100% = glycine-bound protein; Tm shift relative to glycine control, % at 25 µM; 340,000 tested, 2.5% active; AID 1259313;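 active = melting temperature shift of at least 10% of the positive control shift, at one fixed dose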
The depositor's hits bear a star; i = inactive; · = not tested or not shown. Sampled rows, rich in hits. Any-hit rate of the full collection: about 4.3%.

SMILES	NALP1 inh	dFosB activator	Yeast superoxide	UBC13 inh	GRIN3A LBD mod
O=C(NC(=S)NC1CCS(=O)(=O)C1)c1ccccc1 (stereo unspecified)	4	7	101	4	-5
COc1ccc(/C=C/c2nc(N)nc(-c3ccccc3O)n2)cc1	27	9	97	6	72*
Cc1ccc(NS(=O)(=O)c2ccc(NS(=O)(=O)c3cccs3)cc2)cc1	8	-4	101	-2	-3
CNC(=O)N(O)C1N(/N=C/c2ccc(N(C)C)cc2)C(=S)SC1(C)C (stereo unspecified)	-4	-5	98	-4	0
Cc1cccc(Nc2nc(-c3ccc(O)cc3O)cs2)n1	12	-6	91	9	40*
COc1ccc(CCNC(=O)COC(=O)c2cncc(Br)c2)cc1OC	·	-2	99	1	0
COCCN(C(=O)COC(=O)/C=C/c1cccc(OC)c1)c1c(N)n(CC(C)C)c(=O)[nH]c1=O	·	0	·	7	2
O=C(Nc1ccc(Cl)cc1)Nc1nnc(CSCc2ccccc2)s1	29	-10	113	-21	-6
COc1ccc(NC(=O)c2ccc(NC(=O)COC(=O)c3cnc(C)cn3)cc2)cc1	·	-2	102	-7	-3
CC(=O)Oc1cccc2c1C(=O)C1CC=CC(OC(C)=O)C1C2=O (stereo unspecified)	·	-5	·	·	-3
CC(=O)NCCn1c(SCC(=O)NCc2ccco2)nc2ccccc2c1=O	-7	1	93	8	-2
CCOC(=O)COc1ccccc1/C=C\[N+](=O)[O-]	102*	-7	77	·	1
CC(/C=C/c1ccccc1F)=N\NC(=O)c1cccc(F)c1	-1	-13	92	-8	22*
Cc1ccc(S(=O)(=O)N2CCOCC2)cc1NC(=O)c1cc2c(s1)CCC2	6	-5	88	5	4
Cc1cccc2cc(CN(Cc3ccc(F)cc3)Cc3nnnn3C3CCCC3)c(=O)[nH]c12	6	-3	116	9	-1
COc1cc(NC(=O)CSc2nc3ccccc3c(=O)n2C)ccc1NC(=O)c1ccco1	7	3	116	4	13*
O=C(Nc1ccccc1)c1nc[nH]c1C(=O)NCCCCCCNC(=O)c1[nH]cnc1C(=O)Nc1ccccc1	·	-9	93	-17	14*
C=CCN1C(=O)c2oc3ccccc3c(=O)c2C1c1ccc(O)c(OC)c1 (stereo unspecified)	38*	4	92	9	2
CCc1ccc(-c2nc(SCC(=O)c3c(N)n(C4CC4)c(=O)[nH]c3=O)n[nH]2)cc1	·	42*	79	-6	-2
O=C(Nc1ccc(F)cc1F)Nc1csc2ccccc12	21	·	96	14	15*
FC(F)(F)c1cccc(NC(=S)NCC2COc3ccccc3O2)c1 (stereo unspecified)	21	-3	120	3	23*
COc1ccc(NC(=O)c2cc(-c3ccccc3)nc3c2c(C)nn3-c2ccccc2)c(OC)c1	18	0	105	2	13*
COc1ccc(-c2cn(CCc3c[nH]c4ccccc34)nn2)cc1	-12	-4	102	12	19*
Cc1c(C=O)c2ccccc2n1CC(=O)NCc1ccc2c(c1)OCO2	8	-7	93	24	-2
Clc1ccc(CSc2nnc(-c3c[nH]c4ccccc34)o2)cc1	7	-5	90	6	27*
SMILES	NALP1 inh	dFosB activator	Yeast superoxide	UBC13 inh	GRIN3A LBD mod
CCO[C@@H]1OC(C(=O)NCc2ccccc2)=C[C@H](C2CCCCC2)[C@H]1CCCO	21*	-7	90	8	-2
Cn1cc(/C=C/C(=O)c2ccccc2)c2ccccc21	·	-2	76	-12	1
Cc1nn(-c2ccccc2)c(C)c1/C=N/NC(=O)c1cc(-c2ccc(Cl)s2)[nH]n1	9	-3	109	-13	12*
CCN(CC)C1=CC2=CC(=C(C#N)C#N)CCC2CC1 (stereo unspecified)	15	-1	134	i	-3
C#CCOCCOCCOCCNc1nc(N2CCN(C(=O)CCCCCCCCCCNC(=O)[C@H](CO)n3cc(CCCCCN)nn3)CC2)nc(N2CCN(C(=O)CCCCCCCCCCNC(=O)[C@H](CCCN=C(N)N)n3cc(C[C@@H](C)CC)nn3)CC2)n1	·	·	94	129*	·
COc1cc(/C=C2\Oc3cc(O)ccc3C2=O)ccc1O	-8	-10	99	-62	-3
CCSC1=N/C(=C\c2ccc3c(c2)OCO3)C(=O)S1	3	0	106	-8	3
O=C(Nc1cccc(C(=O)Nc2cccc(Br)c2)c1)c1ccccc1	-18	-7	105	-5	35*
Cc1ccc(S(=O)(=O)N(C)CC(=O)O/N=C(\N)c2ccc([N+](=O)[O-])cc2)cc1	6	-9	120	-6	21*
CCN(CC)S(=O)(=O)c1cccc(NC2=NCCCCC2)c1	-1	-2	90	1	-1
CC(C)NC(=O)/C(C#N)=C/c1cccc(NC(=O)c2ccccc2Cl)c1	50	-6	86	4	-7
COc1cccc2sc(N(CCN(C)C)C(=O)c3ccc4c(c3)CCCC4)nc12	39	2	87	-2	8
COc1ccc(/C=N/Nc2nonc2N)cc1	15	-3	99	8	17*
CN(C)CCCN(C(=O)c1ccc2ccccc2c1)c1nc2cc3c(cc2s1)OCO3	14	6	88	32	-2
CC1CC(=O)NN1C(=O)c1ccccc1 (stereo unspecified)	-7	-1	116	2	0
CC(=O)c1cccc(NC(=O)C(OC(=O)c2ccccc2NS(=O)(=O)c2cccs2)c2ccccc2)c1 (stereo unspecified)	25	-7	125	-38	30*
OC(COC(c1ccc(Cl)cc1)c1ccc(Cl)cc1)CN1CCN(c2ccccn2)CC1 (stereo unspecified)	45*	-3	84	4	-8
COCCn1cnc2c1c(=O)[nH]c(=O)n2Cc1ccccc1	11	-8	91	-2	-3
CCCc1ccc(NS(=O)(=O)c2c(C)oc(C)c2C(=O)OC)cc1	·	0	108	11	-1
N#C/C(=C\c1ccc(-c2ccc(F)cc2)o1)C(=O)Nc1nc(-c2cccs2)cs1	22	0	102	-44	19*
CCOc1ccc(Cl)cc1S(=O)(=O)n1cnc2cc(C)c(C)cc21	41*	-8	103	4	2
Cc1ccc2cc3c(N)c4c(C)ccc(C)c4nc3nc2c1	14	29*	·	·	-1
O=C(Cn1cnc2ccccc2c1=O)NC1CCS(=O)(=O)C1 (stereo unspecified)	·	1	106	4	0
COC(=O)C1=C(NC(=O)COc2ccc3ccccc3c2)CCS1	22	-2	97	20	-2
Oc1ccc(/C=C/c2ccc3ccccc3n2)cc1	7	-4	90	-2	19*
CC(C)c1c(C(=O)N/N=C/c2ccccc2OCc2c(F)cccc2Cl)nnn1-c1nonc1N	34	-4	81	-4	13*

From PubChem BioAssay
